# According to PubChem BioAssay (NCATS):
# Inconclusive results are not listed. Entries that show only a call come without a potency. The source made the active and inactive calls. The call rests on the fitted dose curve.
# Assays:
# [1] = Primary qHTS for Huh7 cytotoxicity: counterscreen for inhibitors of MERS-S pseudotyped particle cell entry (AID 1479147); details: outcome: dose series up to 57.1 µM unless noted; further: potency means the concentration at half of the fitted maximal effect
# [2] = Primary qHTS for inhibitors of MERS-S pseudo-typed particle cell entry (AID 1479149); details: outcome: dose series up to 57.1 µM unless noted; further: nearly all actives have a fitted effect of over 60% in size; further: potency means the concentration at half of the fitted maximal effect
# [3] = Primary qHTS for Vero E6 cytotoxicity: counterscreen for inhibitors of SARS-S pseudo-typed particle cell entry (AID 1479150); details: outcome: dose series up to 57.1 µM unless noted
# [4] = Cytotoxicity counterscreen for inhibitors of SARS-CoV-2 cell entry (AID 1645845); details: outcome: dose series up to 57.1 µM unless noted; further: nearly all actives have a fitted effect of over 50% in size; further: potency means the concentration at half of the fitted maximal effect
# In short: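 Expi293F/hACE2 cells seeded overnight; cpd pin-transferred in DMSO, 1 h preincubation, + media, 48 h 37 C 5% CO2; ATPLite 1step luminescence; normalized to cells and no cells.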
# [5] = Primary qHTS to identify inhibitors of SARS-CoV-2 cell entry (AID 1645846); details: SARS-CoV-2 pseudovirus cell entry assay, luminescence; activity change, negative = inhibition: at 57.1 µM (top of the series) unless noted; further: nearly all actives have a fitted effect of over 45% in size
# In short: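 Using luciferase-reporting pseudoviruses carrying Wuhan-Hu-1 spike, the screen tracks entry into stably ACE2-expressing cells over 48 hr. Activity is expressed relative to spike particles versus particles lacking any fusion protein.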
SMILES,Potency [1],Potency [2],Potency [3],Potency [4],Potency [5],"activity change, negative = inhibition [5]"
O=C(c1ccc(F)c(F)c1Nc1ccc(I)cc1F)N1CC(O)([C@@H]2CCCCN2)C1,inactive,inactive,inactive,31.6 µM (active),,
NC(=O)C1(N2CCCCC2)CCN(CCCN2c3ccccc3CCc3ccccc32)CC1,28.2 µM (active),8.91 µM (active),inactive,31.6 µM (active),,
O=C(O)C(O)[C@H](O)[C@H](O)[C@H](O)[C@H](O)CO (stereo not given in full),inactive,inactive,inactive,inactive,,
C[N+]1(C)CCN(CC(O)(c2ccccc2)C2CCCCC2)CC1 (stereo not given),inactive,inactive,inactive,inactive,,
C#C[C@]1(OC(C)=O)CC[C@H]2[C@@H]3CCC4=CC(=O)CC[C@@H]4[C@H]3CC[C@@]21C,inactive,inactive,inactive,inactive,,
Cc1cccc(C)c1N(CCCc1cccnc1)C(=O)C(C)N (stereo not given),inactive,inactive,inactive,inactive,,
O=C(O)C[C@@H]1CC[C@H](NC(=O)Cc2cccs2)B(O)O1,inactive,inactive,inactive,inactive,,
OCC=Cc1ccccc1,inactive,inactive,inactive,inactive,,
CC[C@@H]1CCN[C@H](C(=O)N[C@@H]([C@H]2O[C@H](SC)[C@H](O)[C@@H](O)[C@H]2O)[C@H](C)Cl)C1,inactive,inactive,inactive,inactive,,
CC(C)c1nc(N(C)S(C)(=O)=O)nc(-c2ccc(F)cc2)c1/C=C/[C@@H](O)C[C@@H](O)CC(=O)O,inactive,inactive,inactive,inactive,,
CC(=O)Nc1c(I)c(C(=O)N[C@H]2C(O)O[C@H](CO)[C@@H](O)[C@@H]2O)c(I)c(N(C)C(C)=O)c1I (stereo not given in full),inactive,inactive,inactive,inactive,,
O=C(O)CCC/C=C\C[C@@H]1[C@@H](/C=C/[C@@H](O)COc2cccc(Cl)c2)[C@H](O)C[C@@H]1O,inactive,inactive,inactive,inactive,inactive,
CC[C@H]1OC(=O)C[C@@H](O)[C@H](C)[C@@H](O[C@@H]2O[C@H](C)[C@@H](O)[C@H](N(C)C)[C@H]2O)[C@@H](CCN2C[C@H](C)C[C@H](C)C2)C[C@@H](C)C(=O)/C=C/C(C)=C/[C@@H]1CO[C@@H]1O[C@H](C)[C@@H](O)[C@@H](OC)[C@H]1OC,inactive,inactive,inactive,inactive,,
C=CC1(C)CC(=O)C2(O)C(C)(O1)C(OC(C)=O)C(OC(=O)CCN(C)C)C1C(C)(C)CCC(O)C12C (stereo not given),inactive,inactive,inactive,inactive,,
COC(=O)[C@@H](N)CS,inactive,inactive,inactive,inactive,,
O=C(O)c1cc(O)c2c(c1)[C@H]([C@H]1c3cc(C(=O)O)cc(O)c3C(=O)c3c(O[C@@H]4O[C@H](CO)[C@@H](O)[C@H](O)[C@H]4O)cccc31)c1cccc(O[C@@H]3O[C@H](CO)[C@@H](O)[C@H](O)[C@H]3O)c1C2=O,inactive,inactive,inactive,inactive,,
O=P(O)(O)OC(CO)CO,inactive,inactive,inactive,inactive,,
Cc1ccc(/C(=C\CN2CCCC2)c2cccc(/C=C/C(=O)O)n2)cc1,inactive,inactive,inactive,inactive,,
CCCOc1cc(N)ccc1C(=O)OCCN(CC)CC,inactive,inactive,inactive,inactive,,

SMILES,Potency [1],Potency [2],Potency [3],Potency [4],Potency [5],"activity change, negative = inhibition [5]"
CCCCCCCCCCCCOC(=O)CS(=O)(=O)O,inactive,inactive,inactive,inactive,,
CN(C)CCC(O)(c1ccccc1)c1ccccc1Cl (stereo not given),inactive,inactive,inactive,inactive,,
CC1CCCCN1CCCOC(=O)c1ccccc1 (stereo not given),inactive,inactive,inactive,inactive,,
CN1N=C2CCN(C(=O)[C@H](COCc3ccccc3)NC(=O)C(C)(C)N)C[C@]2(Cc2ccccc2)C1=O,inactive,inactive,inactive,inactive,,
CN1CCN(C2=Nc3ccccc3Cc3ccccc32)CC1,inactive,inactive,inactive,inactive,,
CC1(C)C[C@H]1C(=O)N/C(=C\CCCCSC[C@@H](N)C(=O)O)C(=O)O,inactive,inactive,inactive,inactive,,
COc1ccc(CNCC(O)COc2ccc3[nH]c(=O)ccc3c2)cc1OC (stereo not given),inactive,inactive,inactive,inactive,,
NCCC[C@H](NC(=O)[C@@H]1CCCN1C(=O)[C@@H]1CSSC[C@H](N)C(=O)N[C@@H](Cc2ccc(O)cc2)C(=O)N[C@@H](Cc2ccccc2)C(=O)N[C@@H](CCC(N)=O)C(=O)N[C@@H](CC(N)=O)C(=O)N1)C(=O)NCC(N)=O,inactive,inactive,inactive,inactive,,
COc1nc2ccc(Br)cc2cc1[C@@H](c1ccccc1)[C@@](O)(CCN(C)C)c1cccc2ccccc12,inactive,inactive,inactive,inactive,,
CC(=O)OCC1=C(C(=O)O)N2C(=O)[C@@H](NC(=O)[C@H](N)c3ccccc3)[C@H]2SC1,inactive,inactive,inactive,inactive,,
OCc1ccccc1,inactive,inactive,inactive,inactive,,3.04%
O=C1N=C(N2CCOCC2)CN1c1ccc(Cl)cc1,inactive,inactive,inactive,inactive,,
C[N+](C)(C)CC(O)CC(=O)O (stereo not given),inactive,inactive,inactive,inactive,,
CC(=O)N(CC(C)C(=O)O)c1c(I)cc(I)c(N)c1I (stereo not given),inactive,inactive,inactive,inactive,,
C=Cc1c(C)c2cc3nc(c(CC(=O)N[C@@H](CC(=O)O)C(=O)O)c4nc(cc5[nH]c(cc1[nH]2)c(C)c5CC)C(C)=C4C(=O)O)[C@@H](CCC(=O)O)[C@@H]3C,inactive,inactive,inactive,inactive,,
C=C1c2c(Cl)ccc(O)c2C(O)=C2C(=O)[C@@]3(O)C(O)=C(C(N)=O)C(=O)[C@@H](N(C)C)[C@@H]3[C@@H](O)[C@H]12,inactive,20 µM (active),inactive,inactive,,
CC(C)(C)C(=O)OCOC(=O)[C@@H]1N2C(=O)[C@@H](N=CN3CCCCCC3)[C@H]2SC1(C)C,inactive,inactive,inactive,inactive,,
Cc1c(C)c2c(c(C)c1OC(=O)CCC(=O)O)CC[C@@](C)(CCC[C@H](C)CCC[C@H](C)CCCC(C)C)O2,inactive,inactive,inactive,inactive,,
